{"source": "paper PMC7826789", "about": "(International Journal of Molecular Sciences, 2021);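 also: KINOMEscan scanMAX binding as percent activity remaining versus control; lower means stronger binding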"}
{"test_system": "AKT3", "details": "Compound Concentration (nM):1000", "units": {"Percent Control": "%"}}
{"compound": "Cl.O=C(Nc1ccc(Oc2ccc3[nH]c(NC(=O)c4ccco4)nc3c2)cc1)Nc1cc(C(F)(F)F)ccc1F", "note": "[GW683134A]", "Percent Control": 100}
{"compound": "O=C(Nc1n[nH]c2nc(-c3ccc(O)cc3)c(Br)cc12)C1CC1", "note": "[SB-725317]", "Percent Control": 85}
{"compound": "COc1cc2ncnc(Nc3ccc4c(cnn4Cc4ccccc4)c3)c2cc1OC.Cl", "note": "[GW282449A]", "Percent Control": 100}
{"compound": "CN(C)CCNC(=O)Nc1ccc(N(C)c2ccnc(Nc3ccc(CS(C)(=O)=O)cc3)n2)cc1.Cl", "note": "[GW830900A]", "Percent Control": 100}
{"compound": "CC1=C(C(=O)Nc2ccc3[nH]ncc3c2)C(c2ccc(Cl)c(Cl)c2)CC(=O)N1", "note": "(stereo not shown) [GSK299115A]", "Percent Control": 100}
{"compound": "COc1ccc(COc2ccc(Cc3cnc(N)nc3N)cc2OC)cc1", "note": "[GW632580X]", "Percent Control": 100}
{"compound": "CCS(=O)(=O)c1ccc(OC)c(Nc2ncc(-c3cccc(F)c3)o2)c1", "note": "[GW621970X]", "Percent Control": 100}
{"compound": "COc1cc(/C=N/Nc2ncnc3[nH]ncc23)ccc1O", "note": "[GW578748X]", "Percent Control": 100}
{"compound": "C/C(Nc1ccc(S(N)(=O)=O)cc1)=C1/C(=O)Nc2ccccc21", "note": "[GW335962X]", "Percent Control": 88}
{"compound": "CN1CCN(C(=O)c2ccc(NC(=O)Nc3ccc(N(C)c4ccnc(Nc5ccc(CS(C)(=O)=O)cc5)n4)cc3)cc2)CC1.Cl", "note": "[GW830263A]", "Percent Control": 100}
{"compound": "CC1=C(C(=O)Nc2ccc3[nH]ncc3c2)C(c2ccc3ccccc3c2)CC(=O)N1", "note": "(stereo not shown) [GSK270822A]", "Percent Control": 100}
{"compound": "COc1ccc2cc(-c3c(-c4ccncc4)nc(-c4ccc(S(C)(=O)=O)cc4C)n3C)ccc2c1", "note": "[SB-633825]", "Percent Control": 100}
{"compound": "COc1ccccc1-c1cc(/C=C2\\C(=O)Nc3ncc(Br)cc32)cc(Br)c1O", "note": "[GW442130X]", "Percent Control": 100}
{"compound": "NS(=O)(=O)c1ccc(N/N=C2\\C(=O)Nc3ccc(C(=O)NCc4ccncc4)cc32)cc1", "note": "[GW300657X]", "Percent Control": 100}
{"compound": "Cl.O=C(O[C@H]1CN[C@H](C#Cc2cc3ncnc(Nc4ccc5c(cnn5Cc5ccccc5)c4)c3s2)C1)N1CCOCC1", "note": "[GSK200398A]", "Percent Control": 100}
{"compound": "Cl.O=S1CCN(Cc2ccc(-c3ccc4ncnc(Nc5ccc(OCc6ccccc6)c(F)c5)c4c3)o2)CC1", "note": "[GW576924A]", "Percent Control": 100}
{"compound": "Cl.c1ccc(Cc2nc3ccc(Nc4ncnc5ccccc45)cc3[nH]2)cc1", "note": "[GR269666A]", "Percent Control": 100}
{"compound": "COc1cccc(-c2c[nH]c3c(N/N=C/c4ccncc4)ncnc23)c1", "note": "[GW814408X]", "Percent Control": 100}
{"compound": "Cl.O=C(Nc1ccc(Oc2ccc3[nH]c(NC(=O)c4ccccc4)nc3c2)cc1)Nc1cc(C(F)(F)F)ccc1F", "note": "[GW709042A]", "Percent Control": 100}
{"compound": "CCn1c(-c2nonc2N)nc2c(C#CC(C)(C)O)nc(OCCNC)cc21.Cl", "note": "[GSK949675]", "Percent Control": 0.2}
{"compound": "CN(C)c1cc2c(Nc3ccc4c(cnn4Cc4ccccc4)c3)ncnc2cn1", "note": "[GW282974X]", "Percent Control": 100}
{"compound": "C[C@@H](Oc1cc(-n2cnc3ccc(OC4CCN(C)CC4)cc32)sc1C(N)=O)c1ccccc1Cl", "note": "[GSK579289A]", "Percent Control": 100}
{"compound": "CCc1ccc(Oc2nccc(-c3c(-c4ccc(F)cc4)ncn3C3CCNCC3)n2)cc1", "note": "[SB-242719]", "Percent Control": 100}
{"compound": "NS(=O)(=O)c1ccc(N/N=C2\\C(=O)Nc3ccc(-c4cnco4)cc32)cc1", "note": "[GW276655]", "Percent Control": 100}
{"compound": "COc1cc(C)c(N(C)C(=O)CN(C)C)cc1Nc1nc(Nc2cccc(F)c2C(N)=O)c2cc[nH]c2n1", "note": "[GSK2219385]", "Percent Control": 100}
{"compound": "COc1ccc2[nH]c3c4[nH]c5ccc(OC)cc5c4c4c(c3c2c1)C(=O)NC4=O", "note": "[GW296115X]", "Percent Control": 98}
{"compound": "COc1cc(C=NNc2ncnc3c2cnn3-c2ccccc2)ccc1O", "note": "[GW513184X]", "Percent Control": 100}
{"compound": "NS(=O)(=O)c1ccc(N/N=C2\\C(=O)Nc3ccc(Cl)cc32)cc1", "note": "[GW280670X]", "Percent Control": 100}
{"compound": "COc1cc(N2CCN(C(C)C)CC2)ccc1Nc1nc(Nc2ccc(F)cc2C(=O)NC[C@@H](O)CO)c2cc[nH]c2n1", "note": "[GSK1392956A]", "Percent Control": 100}
{"compound": "Cc1cc(O)cc(C)c1/C=C/c1cncc(C(N)=O)c1", "note": "[GW435821X]", "Percent Control": 100}
{"compound": "COC(=O)Nc1nc2ccc(Oc3ccc(NC(=O)Nc4cc(C(F)(F)F)ccc4F)cc3)cc2s1.Cl", "note": "[GW693917A]", "Percent Control": 100}
{"compound": "CC(C)COC(=O)c1ccc2c(c1)/C(=C/Nc1ccc(S(N)(=O)=O)cc1)C(=O)N2", "note": "[GW416981X]", "Percent Control": 100}
{"compound": "CCS(=O)(=O)c1ccc(OC)c(Nc2ncc(-c3cccc(OC)c3)o2)c1", "note": "[GW580509X]", "Percent Control": 100}
{"compound": "COc1cccc(-n2ncc3c(N/N=C/c4ccncc4)ncnc32)c1", "note": "[GW784752X]", "Percent Control": 100}
{"compound": "COc1ccc2c(-c3ccnc(Nc4cccc(OC(F)(F)F)c4)n3)cnn2n1", "note": "[GW810372X]", "Percent Control": 100}
{"compound": "O=C1Nc2ccc(C(=O)c3ccco3)cc2C1=Cc1cc(Cl)c(O)c(Cl)c1", "note": "[GW406108X]", "Percent Control": 100}
{"compound": "NS(=O)(=O)c1ccc(Nc2ncc(-c3ccccc3)o2)cc1", "note": "[GW572399X]", "Percent Control": 100}
{"compound": "COc1cc2ncn(-c3cc(O[C@H](C)c4ccccc4Cl)c(C(N)=O)s3)c2cc1OC", "note": "[GSK237701A]", "Percent Control": 100}
{"compound": "Nc1ncnc2occ(-c3ccc(NC(=O)Nc4cc(C(F)(F)F)ccc4F)cc3)c12", "note": "[GW770249X]", "Percent Control": 100}
{"compound": "NS(=O)(=O)c1ccc(N/N=C2\\C(=O)Nc3ccc(C(=O)NCCc4c[nH]cn4)cc32)cc1", "note": "[GW300660X]", "Percent Control": 100}
